# Source: PubChem (National Center for Advancing Translational Sciences (NCATS))
# KDM5B inhibitor = KDM5B demethylase inhibition. Q9UGL1. KDM5B demethylase, FDH-coupled NADH fluorescence (FDH is formaldehyde dehydrogenase). Potency, µM (highest dose often 57.7 µM), most hits filed as inhibitors. hit rate 2.6% among 220,000. AID 1347165; active = well fitted inhibition curve with a large enough effect; also: 0% is about no effect; nearly all actives have a fitted effect of over 70% in size
# Target sequence (Q9UGL1 whole entry, looked up): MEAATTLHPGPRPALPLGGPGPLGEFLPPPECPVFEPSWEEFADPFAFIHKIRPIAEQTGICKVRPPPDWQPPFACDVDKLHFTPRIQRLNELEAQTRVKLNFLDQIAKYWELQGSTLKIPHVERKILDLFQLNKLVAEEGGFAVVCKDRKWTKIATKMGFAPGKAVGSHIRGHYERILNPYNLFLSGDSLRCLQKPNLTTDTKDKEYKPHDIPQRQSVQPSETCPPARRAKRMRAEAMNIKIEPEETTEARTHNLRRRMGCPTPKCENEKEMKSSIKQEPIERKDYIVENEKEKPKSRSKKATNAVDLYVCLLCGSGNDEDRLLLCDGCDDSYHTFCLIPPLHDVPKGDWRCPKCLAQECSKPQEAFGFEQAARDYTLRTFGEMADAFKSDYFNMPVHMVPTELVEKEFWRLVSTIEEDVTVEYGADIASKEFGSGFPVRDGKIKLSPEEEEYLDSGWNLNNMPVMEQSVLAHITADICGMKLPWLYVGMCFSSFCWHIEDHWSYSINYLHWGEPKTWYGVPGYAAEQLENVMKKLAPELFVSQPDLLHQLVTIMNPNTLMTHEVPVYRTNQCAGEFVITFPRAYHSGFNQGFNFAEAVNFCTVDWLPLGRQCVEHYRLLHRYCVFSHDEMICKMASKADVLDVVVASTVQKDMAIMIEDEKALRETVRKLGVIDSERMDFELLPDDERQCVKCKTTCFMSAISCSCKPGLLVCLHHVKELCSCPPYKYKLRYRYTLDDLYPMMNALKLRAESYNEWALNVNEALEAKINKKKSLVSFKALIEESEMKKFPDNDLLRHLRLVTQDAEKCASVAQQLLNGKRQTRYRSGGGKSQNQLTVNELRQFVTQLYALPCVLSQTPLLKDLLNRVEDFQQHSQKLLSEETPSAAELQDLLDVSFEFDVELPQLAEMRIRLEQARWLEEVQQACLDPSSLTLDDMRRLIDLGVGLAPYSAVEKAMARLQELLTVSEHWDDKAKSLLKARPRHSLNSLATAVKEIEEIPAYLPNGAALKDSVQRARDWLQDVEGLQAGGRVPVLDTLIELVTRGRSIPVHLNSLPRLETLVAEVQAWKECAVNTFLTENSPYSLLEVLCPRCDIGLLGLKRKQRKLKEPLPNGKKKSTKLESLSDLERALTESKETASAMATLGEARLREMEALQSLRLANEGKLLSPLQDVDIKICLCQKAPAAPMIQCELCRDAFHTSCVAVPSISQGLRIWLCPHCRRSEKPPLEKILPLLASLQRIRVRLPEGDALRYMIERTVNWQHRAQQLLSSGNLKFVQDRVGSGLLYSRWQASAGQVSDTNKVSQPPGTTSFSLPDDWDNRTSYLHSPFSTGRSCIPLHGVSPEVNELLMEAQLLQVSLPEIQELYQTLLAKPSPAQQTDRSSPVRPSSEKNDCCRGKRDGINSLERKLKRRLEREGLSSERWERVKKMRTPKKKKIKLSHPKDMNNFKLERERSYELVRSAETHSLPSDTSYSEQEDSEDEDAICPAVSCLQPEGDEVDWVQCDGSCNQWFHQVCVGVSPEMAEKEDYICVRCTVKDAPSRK
#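 Compound dilutions met 200 nM (final) KDM5BΔAP for 10 min at room temperature before substrate addition. The substrate mix held 12.5 µM H3K4me3 with cofactors 25 µM α-ketoglutarate and 50 µM Fe²⁺. NADH signal gain over 30 min defined activity.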
# Starred values were filed as active, the others as inactive; i = inactive; ! = a repeat was not active. This is one part of a sample in which hits are shown more often than they occur. Potency is read from the fitted curve at half-maximal effect.
SMILES,KDM5B inhibitor
CCOc1cc(C(=O)Nc2c(NC3CCCCC3)c3ccccc3oc2=O)cc(OCC)c1OCC,i
CCOCC(=O)N1CCC(Nc2nccnc2OC)CC1,28µM*
O=c1[nH]c(C2CCCN(Cc3ccccc3)C2)nc2ccc(F)cc12 (stereo not drawn),i
CN1CCN(c2cc(=O)c3ccnc(-c4cccc(F)c4)c3o2)CC1,35µM*
c1ccc(CCCc2noc(-c3ccc(N4CCOCC4)nc3)n2)cc1,35µM*
COC[C@@H]1CN(c2cnccn2)C[C@H]1C(=O)NCc1ccco1,25µM*
O=C1Nc2ccccc2C12CCN(S(=O)(=O)c1cccs1)C2 (stereo not drawn),i
Cc1cc(C(F)(F)F)nc(SC(C(=O)O)c2ccccc2)n1 (stereo not drawn),i
CCc1noc(-c2cccn3c(CNC(=O)C4CC4)nnc23)n1,25µM*
COc1ccc2c(c1)c(CN1CCCC(c3nc(C(C)C)no3)CCNC(=O)CC1)cn2C(C)C (stereo not drawn),i
Cc1c(-c2cc(C(=O)N3CCC(=O)N(CC4CC4)C(C(C)C)C3)no2)cnn1C (stereo not drawn),i
CN(CCc1noc(C2CN(Cc3ccc(F)c(F)c3)C2)n1)C(=O)C1CC1,i
COCCN(Cc1nc2ccccc2c(=O)[nH]1)C(=O)Cc1csc(-c2ccc(C)cc2)n1,i
N#C/C(=C\c1cccn1-c1cccc(Br)c1)c1ccccc1,i
COc1ncccc1-c1cc(C(=O)N2CCOCC2)c2c(c1)ncn2C,i
Cc1ccc(C(=O)NCCn2cccc2-c2nc(-c3ccccc3)no2)cc1F,i
CCCNc1c(NC(=O)NCCCOC)c(=O)oc2ccccc12,i
CC(C)c1ccc([S+](=O)([O-])c2nnn3c2nc(NC2CC2)c2ccccc23)cc1,i
CN1CCN(CCNC(=O)Cc2ccc(C(F)(F)F)cc2)CC1,i
Cc1cc(C2CCC2)nc(N2C[C@@H](C)[C@@](C)(O)C2)n1,28µM*
O=C(c1cc2c(s1)CCCC2)N1CCc2c(nc3cc(-c4ccccc4)[nH]n3c2=O)C1,i
COc1cccc(-c2ncc3c(n2)OCCN(c2cccc(C(F)(F)F)c2)C3=O)c1,i
CC(C)c1ccc(CC(=O)N2CCCc3ncc(C(=O)Nc4cccc(Cl)c4)cc32)cc1,28µM*
O=C(CCc1ncc(-c2ccccc2)o1)NCCc1cccc(F)c1,i
O=C(c1ccncc1)N1CCC2(CC1)CC(N(Cc1ccccc1)C1CC1)CCO2 (stereo not drawn),i
SMILES,KDM5B inhibitor
Cc1nn(C(C)C)c(C)c1NC(=O)c1cc2occc2n1Cc1ccc(Cl)cc1,i
COc1ccc(CCc2nc3nccc(-c4ccncc4)n3n2)cc1OC,i
CCOC(=O)C[C@@H]1C[C@@H](C(C)C)[C@H](CNC(=O)C2CC2)C=C1C,i
CN(C)c1cccc(-c2cc(C(=O)NCc3cccnc3)c3c(c2)ncn3C)c1,i
Cc1c(OCC(=O)Nc2ccccc2)c(=O)ccn1CCO,i
CCCNC(=O)NC(=O)CN(C)Cc1ccccc1Br,i
CC(C)OCCCNC(=O)c1ccc(Cn2c(=O)c3cccn3c3cccnc32)cc1,i
CCN1CCC2(CC1)Cc1ccccc1CN(C(=O)CCC(=O)O)C2,i
O=C1NCCCCCN(C(=O)Cc2ccccc2)[C@H]2CCC[C@@H]12,i
CC(C)N1C(=O)C(NC(=O)C(=O)NCCc2c[nH]c3ccc(Cl)cc23)c2ccccc21 (stereo not drawn),i
Cc1nc(NCCN(C)C)c(C#N)c2c1CCCC2,i
Cc1ccc([N+](=O)[O-])cc1S(=O)(=O)Nc1cccc(C#Cc2cccs2)c1,i
CN[C@@H](CC(C)C)c1nc(-c2cccnn2)no1,i
O/N=C1\CC(c2ccccc2)Oc2c(Cl)cc(Cl)cc21 (stereo not drawn),i
O=C(Nc1cccc(F)c1)c1ccc(Cn2ccn3nc4c(c3c2=O)CCCC4)cc1,25µM*
Cc1ccc(-c2nc(-c3nnn4c3COC(c3ccc(Cl)cc3)C4)no2)cc1 (stereo not drawn),i
CN1CCc2[nH]cnc2C12CCN(C(=O)CC1NC(=O)c3ccccc31)CC2 (stereo not drawn),i
O=C([C@@H]1Cc2nc[nH]c2CN1Cc1ccc(Cl)cc1)N1CCC(Cc2ccccc2)CC1,i
CC(C)(C)c1ccc(C(=O)NCCN2CCCC2)cc1,i
COC(=O)C1(C(=O)OC)C(c2ccccc2)CC(=O)CC1c1ccccc1 (stereo not drawn),i
Cc1c(C(=O)O)nnn1-c1cccc(Br)c1,i
CC(=O)NC1CCN(c2nc3ncccc3o2)CC1,28µM*
CCCOC(=O)c1nc2ccccc2nc1N1CCN(c2ccc(F)cc2)CC1,i
Cc1ccc(C)c(N2CCN(S(=O)(=O)c3c(C)nc4scc(C)n4c3=O)CC2)c1,i
CCc1nc2nc(-c3cccc(OC)c3)cc(=O)n2[nH]1,i
SMILES,KDM5B inhibitor
CN(C)CCNC(=O)c1nc2nc(-c3ccccc3)c(-c3ccc(Cl)cc3)cc2n1C,28µM*
CC(C)(C(=O)NCCc1ccccc1)C1CCOCC1,i
Cc1cc(C(=O)NCc2ccc(F)cc2)c2c(C3CCCNC3)noc2n1 (stereo not drawn),i
O=C(Cn1ncc2ccccc2c1=O)Nc1ccc(F)c(F)c1,i
Cc1ccc(Sc2ccc(NC(=O)c3cccc(C)c3C)cc2)c(C)c1,i
CC(NC(=O)c1cc2cc(Br)cc(Br)c2o1)C1CC2CCC1C2 (stereo not drawn),i
CCn1ncc(C(=O)N[C@@H]2CN(c3ccncn3)C[C@H]2CN(C)C)c1C,i
Cc1nnc(NC(=O)c2cc(-c3cccc(C)c3O)n[nH]2)s1,i
CCc1noc(-c2ccn3c(CNC(=O)Cc4cccc(F)c4)nnc3c2)n1,i
O=C(O)CCCC1OC(CCCC(=O)O)OC(CCCC(=O)O)O1 (stereo not drawn),i
O=[N+]([O-])c1cccc2ccc(/C=C/c3ccccc3)nc12,i
Cc1ccc(NS(=O)(=O)c2cc(-c3cnc(C)o3)ccc2C)c(Cl)c1,i
O=C(Cn1ccn2nc(-c3ccccc3)c(CO)c2c1=O)NCc1ccc2c(c1)OCO2,32µM*
Clc1ccc(Nc2ncncc2-c2nc(-c3ccccc3)no2)cc1,i
COc1ccccc1-c1onc(C)c1C(=O)NCc1cccc(C)c1,i
CC(CC(=O)Nc1ccc(F)cc1)S(=O)(=O)c1ccc2c(c1)CCN2C(=O)C1CC1 (stereo not drawn),i
Cc1cc(Cl)ccc1-n1ncc2c(NCC3CCCO3)ncnc21 (stereo not drawn),i
O=C(CN1CC2CC(C1)[C@H]1CCCC(=O)N1C2)NCCCN1CCN(c2ccccc2)CC1 (stereo partly drawn),i
COc1ccc(CN2CCN(CC=C(C)C)CC2)cc1,i
NC(=O)C1CCCN(CCC(=O)O)C1 (stereo not drawn),i
O=C(c1nc(-c2ccc(Cl)cc2)c2ccccn12)N1CCN(c2ncccn2)CC1,25µM*
CN(C)c1ccc(CN(CC2CCCO2)C(=O)c2ccc(Br)cc2)cc1 (stereo not drawn),i
Cc1cccc(OCC2(CNC(=O)c3cc(C)nn3C)C[C@@H](O)[C@@H](O)C2)n1 (stereo partly drawn),32µM*
Cc1cc(Cl)ccc1OCc1n[nH]c(=S)n1C,i
Cc1cc(CNC(=O)c2cc(-c3ccco3)nc3c(Cl)cccc23)no1,28µM*
Cc1cc(SCC(=O)NC2CCS(=O)(=O)C2)nc2c(C)cccc12 (stereo not drawn),i
O=C(CSc1ccc2c(c1)OCCO2)c1ccc(Br)cc1,i
NC(=O)[C@@H]1CCCN1C(C(=O)O)c1cn(CCC(=O)O)c2cc(Br)ccc12 (stereo partly drawn),i
N#Cc1nc(Cc2ccccc2)oc1NCc1ccc(F)cc1,i
